Measurements taken from PubChem BioAssay.
Activity calls are given as the source filed them.

Tests used:
[1] = small molecules captured by biotinylated probe aFSTL3 – biochemical, small-molecule microarray, fluorescence 635/667, stem cell growth factor project, primary screen (AID 1064); settings: higher = more signal;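 further: measures binding of the biotinylated anti-FSTL3 antibody to printed compounds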
[2] = binders from COS7 lysate, DM2A8 probe, primary screen, torsin A project, cell lysate, small-molecule microarray, fluorescence 635/667 (AID 1065); settings: higher = more signal, COS7 lysate expressing mutant human TOR1A
[3] = small molecules captured by biotinylated probe aFGF2 – biochemical, small-molecule microarray, fluorescence 635/667, stem cell growth factor project, primary screen (AID 1067); settings: higher = more signal;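 further: measures binding of biotinylated aFGF2 protein to printed compounds on slides; z-score merges feature fluorescence and signal-to-noise across triplicate slides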
[4] = small molecules captured by biotinylated probe aFGF10 – biochemical, small-molecule microarray, fluorescence 635/667, stem cell growth factor project, primary screen (AID 1071); settings: higher = more signal;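 further: score merges 667 nm spot intensity and signal to noise from triplicate slides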
[5] = molecular target: Neurogenic locus notch homolog protein 2 (Homo sapiens) (UniProt Q04721); test: small molecules binding Notch2 protein – biochemical, small-molecule microarray, 635 nm fluorescence, stem cell growth factors, primary screen (AID 1073); settings: higher = more signal
Chain of Neurogenic locus notch homolog protein 2 (Homo sapiens) (Q04721 whole entry, looked up, canonical isoform): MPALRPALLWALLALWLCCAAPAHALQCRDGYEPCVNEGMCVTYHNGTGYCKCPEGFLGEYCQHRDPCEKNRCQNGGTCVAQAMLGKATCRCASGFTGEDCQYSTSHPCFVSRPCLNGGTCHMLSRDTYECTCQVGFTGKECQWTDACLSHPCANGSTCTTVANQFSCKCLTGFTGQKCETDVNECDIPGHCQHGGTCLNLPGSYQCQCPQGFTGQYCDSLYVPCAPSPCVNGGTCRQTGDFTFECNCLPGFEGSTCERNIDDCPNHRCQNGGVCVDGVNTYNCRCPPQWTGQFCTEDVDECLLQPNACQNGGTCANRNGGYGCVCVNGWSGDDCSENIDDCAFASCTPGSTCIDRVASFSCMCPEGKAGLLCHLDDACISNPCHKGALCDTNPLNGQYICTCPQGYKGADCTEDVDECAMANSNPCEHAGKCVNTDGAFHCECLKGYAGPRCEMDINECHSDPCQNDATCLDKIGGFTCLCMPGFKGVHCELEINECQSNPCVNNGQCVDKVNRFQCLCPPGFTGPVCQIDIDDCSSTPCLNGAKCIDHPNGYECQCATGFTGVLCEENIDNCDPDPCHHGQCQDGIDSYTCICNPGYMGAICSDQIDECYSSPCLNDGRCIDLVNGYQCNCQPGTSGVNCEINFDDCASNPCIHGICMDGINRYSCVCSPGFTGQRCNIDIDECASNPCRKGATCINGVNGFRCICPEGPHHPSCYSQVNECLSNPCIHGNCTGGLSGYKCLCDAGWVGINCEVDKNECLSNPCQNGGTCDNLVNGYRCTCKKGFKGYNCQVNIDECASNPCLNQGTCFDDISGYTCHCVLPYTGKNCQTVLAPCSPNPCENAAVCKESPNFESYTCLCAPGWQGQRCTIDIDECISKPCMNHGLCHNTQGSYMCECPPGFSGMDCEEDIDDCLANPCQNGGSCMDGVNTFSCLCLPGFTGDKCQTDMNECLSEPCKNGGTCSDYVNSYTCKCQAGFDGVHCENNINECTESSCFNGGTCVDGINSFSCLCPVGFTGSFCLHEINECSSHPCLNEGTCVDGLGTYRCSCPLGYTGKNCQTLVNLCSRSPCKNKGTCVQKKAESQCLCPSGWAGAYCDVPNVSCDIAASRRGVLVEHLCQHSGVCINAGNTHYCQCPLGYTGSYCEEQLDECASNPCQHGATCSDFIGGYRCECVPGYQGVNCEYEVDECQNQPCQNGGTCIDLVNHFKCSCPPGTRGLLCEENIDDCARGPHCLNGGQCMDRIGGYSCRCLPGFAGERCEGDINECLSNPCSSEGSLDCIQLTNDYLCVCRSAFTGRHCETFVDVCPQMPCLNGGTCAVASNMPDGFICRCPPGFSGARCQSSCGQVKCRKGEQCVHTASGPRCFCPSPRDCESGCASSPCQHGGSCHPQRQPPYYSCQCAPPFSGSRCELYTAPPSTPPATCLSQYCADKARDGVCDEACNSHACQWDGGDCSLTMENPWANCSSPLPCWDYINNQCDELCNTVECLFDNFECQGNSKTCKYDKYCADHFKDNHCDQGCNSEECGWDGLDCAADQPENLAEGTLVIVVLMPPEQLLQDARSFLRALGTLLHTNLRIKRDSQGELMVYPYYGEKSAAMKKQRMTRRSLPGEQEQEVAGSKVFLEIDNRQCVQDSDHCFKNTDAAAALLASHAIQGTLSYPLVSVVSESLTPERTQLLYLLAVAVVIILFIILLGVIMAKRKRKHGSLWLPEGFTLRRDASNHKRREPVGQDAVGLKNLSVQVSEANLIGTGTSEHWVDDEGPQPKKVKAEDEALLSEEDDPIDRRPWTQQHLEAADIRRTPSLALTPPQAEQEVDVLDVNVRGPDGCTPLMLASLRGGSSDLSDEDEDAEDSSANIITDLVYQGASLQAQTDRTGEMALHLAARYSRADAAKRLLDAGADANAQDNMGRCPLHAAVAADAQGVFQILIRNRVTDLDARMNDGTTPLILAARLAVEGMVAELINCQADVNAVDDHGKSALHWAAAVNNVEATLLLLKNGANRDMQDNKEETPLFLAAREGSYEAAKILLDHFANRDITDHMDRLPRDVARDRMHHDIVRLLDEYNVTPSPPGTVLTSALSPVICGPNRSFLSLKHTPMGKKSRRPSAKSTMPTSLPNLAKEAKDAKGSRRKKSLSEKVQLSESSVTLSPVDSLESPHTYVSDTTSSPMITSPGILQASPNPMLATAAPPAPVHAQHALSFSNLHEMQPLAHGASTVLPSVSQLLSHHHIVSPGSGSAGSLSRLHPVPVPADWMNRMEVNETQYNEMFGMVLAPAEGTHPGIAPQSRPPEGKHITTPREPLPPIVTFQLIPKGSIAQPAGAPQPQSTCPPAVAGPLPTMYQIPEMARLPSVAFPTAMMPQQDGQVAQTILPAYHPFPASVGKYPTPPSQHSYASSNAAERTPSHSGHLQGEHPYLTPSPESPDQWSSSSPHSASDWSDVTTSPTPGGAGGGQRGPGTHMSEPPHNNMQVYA

[6] = molecular target: Pro-neuregulin-1, membrane-bound isoform (Homo sapiens) (UniProt Q02297); test: small molecules binding neuregulin-1 protein – biochemical, small-molecule microarray, fluorescence 635/667, psychiatric disease protein project, primary screen (AID 1075); settings: NRG1 binding, 635 nm fluorescence, higher = more signal;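 further: score combines 667 nm spot fluorescence with signal to noise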
Chain of Pro-neuregulin-1, membrane-bound isoform (Homo sapiens) (Q02297 whole entry, looked up, the tested form may be a part, canonical isoform): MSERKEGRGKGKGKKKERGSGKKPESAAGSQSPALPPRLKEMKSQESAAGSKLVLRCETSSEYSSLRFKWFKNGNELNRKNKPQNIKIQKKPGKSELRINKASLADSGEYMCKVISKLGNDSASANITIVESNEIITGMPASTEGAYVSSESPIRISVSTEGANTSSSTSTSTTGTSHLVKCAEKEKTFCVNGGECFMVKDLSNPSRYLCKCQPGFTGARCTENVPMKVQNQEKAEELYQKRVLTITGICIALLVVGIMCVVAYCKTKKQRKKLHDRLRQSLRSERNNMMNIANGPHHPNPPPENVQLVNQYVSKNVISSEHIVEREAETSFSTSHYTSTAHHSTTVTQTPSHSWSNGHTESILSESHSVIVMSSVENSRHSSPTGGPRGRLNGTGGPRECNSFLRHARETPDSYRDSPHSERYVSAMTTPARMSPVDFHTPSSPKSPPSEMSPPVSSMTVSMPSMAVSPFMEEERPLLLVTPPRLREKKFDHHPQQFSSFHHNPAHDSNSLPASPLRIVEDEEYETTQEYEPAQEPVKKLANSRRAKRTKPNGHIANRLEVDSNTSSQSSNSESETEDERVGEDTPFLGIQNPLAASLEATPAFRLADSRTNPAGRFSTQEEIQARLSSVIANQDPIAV

[7] = tested on: Neuregulin-1 EGF-like domain; test: small molecules binding NRG1 EGF domain – biochemical, small-molecule microarray, 635 nm fluorescence, primary screen (AID 1081); settings: higher = more signal;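 further: binding of the protein to compounds printed on small-molecule microarray slides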
[8] = FRG1 expression reporter modulators in myotubes – cell-based, C2C12 myotubes, firefly/Renilla luciferase, luminescence, FRG1 inhibition for FSHD, primary screen (AID 1084); settings: FRG1 promoter luciferase, higher = more signal, called active from +8 up or from −8 down
[9] = small molecules captured by biotinylated probe aFST – biochemical, small-molecule microarray, fluorescence 635/667, stem cell growth factor project, primary screen (AID 1086); settings: higher = more signal;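 further: score merges 667 nm fluorescence with signal-to-noise of each printed compound spot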
[10] = binders of probe aHhip on microarray, primary screen, stem cell growth factor project, biochemical, small-molecule microarray, fluorescence 635/667 (AID 1087); settings: higher = more signal;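 further: score merges spot fluorescence at 667nm with spot signal to noise ratio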

| SMILES | composite z-score [1] | composite z-score [2] | composite z-score [3] | composite z-score [4] | composite z-score [5] | composite z-score [6] | composite z-score [7] | z-score [8] | composite z-score [9] | composite z-score [10] |
| --- | --- | --- | --- | --- | --- | --- | --- | --- | --- | --- |
| C=CCNC(=O)[C@@H]1[C@H]2C(=O)O[C@H](c3ccccc3)[C@H](c3ccccc3)N2[C@H](c2ccc(OCCO)cc2)[C@@]12C(=O)N(C(=O)OCCOC)c1ccc(C#CC3=CCCCC3)cc12 | 0.0698 | 0.937 | 0.0524 | 0.59 | 1.35 | 1.33 | 1.17 | 0.223 (inactive) | 0.622 | 0.21 |
| O=C(O)[C@]1(Cc2ccccc2)N=C(c2ccc(OCCCO)cc2)O[C@@H]1c1ccccc1 | 0.428 | -1.31 | -0.135 | -0.321 | 0.0148 | 1.45 | 0.847 | -0.737 (inactive) | 0.378 | -0.164 |
| C=C(/C=C/CNS(=O)(=O)c1ccc(C)cc1)[C@H](O)[C@H]1CCCN1S(=O)(=O)c1ccccc1[N+](=O)[O-] | -0.402 | 0.578 | -0.0817 | 0.395 | 0.324 | 0.211 | 0.0706 | -4.12 (inactive) | 0.279 | 0.0373 |
| CC(=O)n1cc(C(O)C2C=CC3C(=O)N(c4ccccc4)C(=O)C3N2Nc2ccccc2)c2ccccc21 (stereo not given) | 1.87 | 0.489 | 0.447 | 0.893 | 1.52 | 0.837 | 1.11 | 0.621 (inactive) | 1.1 | -0.0702 |
| CCOC(=O)C1=CC[C@@H](c2cc(Cl)ccc2Cl)N(S(=O)(=O)c2ccc(C)cc2)[C@H]1c1ccc(OC)cc1 | 0.522 | 0.0025 | 0.259 | 0.582 | 0.147 | -0.362 | 0.13 | -1.69 (inactive) | 0.623 | 0.082 |
| NC(=O)N1C(=O)C2C(C1=O)C1C=C(CCCO)C2C(c2cccs2)N1Cc1cc2c(cc1Br)OCO2 (stereo not given) | -0.137 | 0.314 | -0.0036 | 0.0276 | 0.0449 | 0.453 | 1.16 | -1.85 (inactive) | 0.117 | -0.0645 |
| CCOC(=O)C[C@H]1[C@H](OC(=O)c2ccc(C(=O)c3ccccc3)cc2)[C@@H](NC(=O)c2ccc3ccccc3c2)c2cc(OCCCO)ccc2N1C(=O)c1ccccc1 | -0.476 | 0.443 | -0.0943 | 0.757 | 1.48 | 1.01 | 1.07 | 0.0732 (inactive) | 0.355 | -0.0672 |
| C=CCOC(=O)[C@H]1[C@@H]2C(=O)O[C@@H](c3ccccc3)[C@@H](c3ccccc3)N2[C@@H](c2ccc(OCCOC(=O)[C@H]3C[C@H]4C(=O)N[C@@H](CCCC[N+](C)(C)C)C(=O)N4[C@H]3c3cccc(OCCO)c3)cc2)[C@]12C(=O)Nc1ccc(I)cc12 | -0.345 | 0.46 | -0.0937 | 0.723 | 0.312 | 0.288 | 0.755 | 0.707 (inactive) | -0.278 | -0.126 |
| COc1ccc(C(O)C2C=CC3C(=O)N(C)C(=O)C3N2N2CCCCC2)cc1 (stereo not given) | -0.162 | 1.42 | 0.213 | 1 | 1.65 | 1.61 | 1.38 | 1.51 (inactive) | 0.201 | -0.283 |
| C=CC[C@@]12N=C(c3ccc(OCCCO)cc3)O[C@@H]1c1ccccc1N(CCS(=O)(=O)c1ccccc1)C2=O | -0.015 | -0.302 | 0.188 | 0.0692 | 0.659 | 1.22 | 1.32 | 0.601 (inactive) | 0.261 | -0.0391 |
| COc1ccc([Si](C)(C)[C@@H]2[C@@H](CCn3cc([C@H](O)c4ccccc4)nn3)O[C@]3(C(=O)N(Cc4ccc(N5CCOC5=O)cc4)c4ccccc43)[C@H]2C)cc1 | -0.28 | 0.882 | -0.0658 | 0.512 | 0.62 | 0.61 | 0.825 | 0.216 (inactive) | 0.137 | 0.0854 |
| O=c1cccc(-c2ccc(C(F)(F)F)cc2)o1 | -0.0035 | -0.814 | -0.045 | -0.173 | -0.33 | -0.289 | -0.44 | 3.27 (inactive) | -0.126 | -0.0994 |
| C=C[C@@H](C)[C@H](OC(=O)Nc1ccc(SC)cc1)c1ccc(OCCO)cc1 | 0.342 | -0.272 | -0.215 | -0.542 | -0.713 | 1.8 | 1.22 | 6.28 (inactive) | -0.375 | -0.0538 |
| COC(=O)[C@@]1(Cc2ccc(OC)cc2)[C@H]2c3cc(C(=O)N(C)C)n(Cc4nc5ccccc5[nH]4)c3C[C@H]2CN1C(=O)c1ccccc1 | 0.0732 | -0.401 | 0.212 | 0.874 | 1.76 | 1.82 | 1.23 | -1.62 (inactive) | 1.09 | 0.147 |
| [N-]=[N+]=Nc1ccccc1[C@H]1OC(c2ccc(OCCCO)cc2)=N[C@@]1(CCS(=O)(=O)c1ccccc1)C(=O)N1CCCCC1 | 1.26 | 0.526 | 0.0056 | 0.699 | 1.43 | 1.46 | 1.2 | 1.8 (inactive) | 1.24 | -0.201 |
| COCCOC(=O)N1C(=O)[C@@]2(c3cc(C#CC4=CCCCC4)ccc31)[C@H](c1ccccc1OCCO)N1[C@H](c3ccccc3)[C@H](c3ccccc3)OC(=O)[C@H]1[C@@H]2C(=O)N1CCc2cc(OC)c(OC)cc2C1 | -0.516 | 0.433 | 0.0571 | 0.515 | 1.18 | 0.319 | 1.07 | -0.202 (inactive) | 0.401 | -0.521 |
| NC(=O)N1C(=O)C2C(C1=O)C1C=C(c3ccc(CO)cc3)C2C(C2CC2)N1Cc1sc2ccccc2c1Cl (stereo not given) | -0.418 | 2.2 | 0.0433 | 1.17 | 1.19 | 1.6 | 1.28 | -1.27 (inactive) | 0.32 | 0.0623 |
| CC(CO)N1C(=O)[C@@H]2C3C(=O)OCCC/C=C\[C@H]3OC23C=CCN(Cn2nnc4ccccc42)C(=O)[C@@H]13 (stereo not given in full) | -0.185 | -0.469 | -0.107 | 0.285 | -0.722 | 1.7 | 1.34 | -1.11 (inactive) | -0.161 | 0.21 |
| COC(=O)C(CC#Cc1ccc2c(c1)[C@]1(C(=O)N2)[C@H](C(=O)O)[C@H]2C(=O)O[C@H](c3ccccc3)[C@H](c3ccccc3)N2[C@@H]1c1ccccc1OCCO)C(=O)OC | 0.232 | 0.63 | 0.0762 | 1.12 | 0.866 | 1.27 | 1.21 | 0.483 (inactive) | 0.451 | 0.275 |
| COCCOC(=O)N1C(=O)[C@@]2(c3cc(C#Cc4ccc(OC)cc4)ccc31)[C@H](C(=O)N1CCN(c3ncccn3)CC1)[C@H]1C(=O)O[C@H](c3ccccc3)[C@H](c3ccccc3)N1[C@@H]2c1ccccc1OCCO | -0.0234 | 0.0841 | -0.124 | 0.475 | 0.711 | 0.0925 | 1.02 | -0.425 (inactive) | 0.0402 | -0.0994 |
| CCOC(=O)C[C@H]1[C@H](OC(=O)c2ccc(-c3ccccc3)cc2)[C@@H](NC(=O)C2CCCCC2)c2cc(OCCCO)ccc2N1C(=O)c1ccccc1 | -0.539 | 0.338 | -0.0344 | 0.303 | 0.425 | 0.397 | 0.337 | -0.298 (inactive) | 0.345 | 0.103 |
| C=C(/C(=C/C[C@@H](OC(=O)c1ccncc1)c1ccccc1OCCO)c1cc(C(=O)OC)ccc1OC)C(C)C | -0.259 | 0.584 | -0.0352 | 0.533 | 0.311 | 0.878 | 1.1 | -1.31 (inactive) | 0.586 | 0.0854 |
| CC(C)NC(=O)[C@@]1(C)c2ccccc2C(=O)N(C(C)C)[C@H]1c1ccc(CO)cc1 | -0.0225 | -0.953 | -0.153 | -0.564 | -0.792 | 0.493 | -0.643 | -0.639 (inactive) | -0.242 | -0.252 |
| C=CCN1C(=O)[C@@]2(O[C@@H](CCn3cc([C@H](O)c4ccccc4)nn3)[C@H]([Si](C)(C)c3ccc(OC)cc3)[C@H]2C)c2ccccc21 | -0.0119 | 0.395 | -0.036 | 0.386 | 0.501 | 1.31 | 1.01 | -1.45 (inactive) | 0.728 | -0.289 |
| CC(C)(C)OC(=O)CC[C@]1(C(=O)O)N=C(c2ccc(OCCCO)cc2)O[C@H]1c1ccccc1CN=[N+]=[N-] | -0.169 | -0.246 | 0.0911 | 0.113 | 0.261 | 1 | 1.45 | 2.04 (inactive) | 0.794 | -0.409 |
| Cc1ccc(S[C@]2(C(=O)NCCN3CCOCC3)CC(=O)N(Cc3ccccc3C(F)(F)F)[C@@H]2c2ccc(CO)cc2I)cc1 | 0.273 | -0.245 | -0.0876 | -0.36 | -0.103 | 2.09 | 1.23 | -0.883 (inactive) | -0.295 | -0.236 |
| COCCOC(=O)N1C(=O)[C@@]2(c3cc(C#CCNC(N)=O)ccc31)[C@H](C(=O)N1CCCCCCC1)[C@H]1C(=O)O[C@H](c3ccccc3)[C@H](c3ccccc3)N1[C@@H]2c1ccc(O)cc1 | 0.333 | 0.189 | -0.0557 | 0.159 | 0.845 | 0.571 | 0.596 | -0.134 (inactive) | 0.706 | 0.0066 |
| CC=CC(O)C1C=CC2C(=O)N(c3ccccc3)C(=O)C2N1Nc1ccccc1 (stereo not given) | 0.393 | 0.274 | -0.0114 | 1.02 | 1.68 | 1.91 | 1.29 | 0.568 (inactive) | 1.14 | -0.0852 |
| O=C(CS)NCCCCCCNC(=O)[C@@H]1C[C@@H]2C(=O)N3CCC[C@H]3C(=O)N2[C@@H]1c1cccc(OCCO)c1 | 0.145 | 0.804 | 0.109 | 0.256 | 0.407 | 1.28 | 0.911 | 1.05 (inactive) | -0.022 | -0.0645 |
